# Bioassay records from PubChem BioAssay.
# An excerpt weighted towards active compounds, which were near 2.1% of everything screened.
# VHR inh abs = inhibitors of human VHR1 phosphatase (DUSP3). P51452. recombinant VHR phosphatase, pNPP absorbance. inhibition, % at 13.3 µM. 290,000 compounds, 0.52% hits. AID 1654; in the data active = inhibition above about 50%
# PrPC surface inh = reduces human prion protein on the cell surface | P04156 | AID 720596 | 370,000 compounds, 0.43% hits | inhibition, % at 13.8 µM | cell surface PrPC, TR-FRET read-out; in the data active = inhibition above about 24%
# MazF activator = MazEF (E. coli) toxin RNase activation; P0AE70; FAM/BHQ RNA-DNA oligo cleavage fluorescence, 5 h; activation, % at 20 µM; 350,000 compounds, 0.32% hits; in the data active = activation above about 50%
# PrP 5UTR inh = suppresses PrP 5' UTR mRNA reporter expression; 340,000 compounds, 0.35% hits; cell-based PrP 5' UTR mRNA reporter, plate reader; AID 488862; inhibition, % (concentration not given with the values); in the data active = inhibition above about 52%
# PfHsp40 yeast = restores yeast growth despite PfHsp40 toxicity; AID 504582; 340,000 compounds, 0.68% hits; growth rescue, % at 12.5 µM; S. cerevisiae expressing PfHsp40, growth rescue, ATP luminescence; in the data active = growth rescue above about 28%, passing the limit was not always enough; inconclusive = no clear call, values can overlap the other calls;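 also: yeast W303a lacking pdr1 and pdr3 grown in galactose medium; growth measured after three days at 30 °C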
# BJeLR lethal = kills HRASV12-expressing BJeLR cells; BJeLR (HRASV12) viability, CellTiter-Glo ATP luminescence, 48 h; inhibition, % (concentration not given with the values); 300,000 compounds, 0.17% hits; in the data active = inhibition above about 50%; inconclusive = no clear call, values can overlap the other calls
# PrPC confirm = cell surface PrPC inhibition, TR-FRET confirmation. 1,500 compounds, 65% hits. shares compounds with PrPC surface inh. cell surface PrPC level. AID 743200. inhibition, % at 13.8 µM; in the data active = inhibition above about 25%
# LD9 tox = LD9 cell cytotoxicity, PrPc inhibitor counter-screen. inhibition, % at 13.8 µM. 1,500 compounds, 29% hits. LD9 cells cytotoxicity, luminescence viability. shares compounds with PrPC surface inh; in the data active = inhibition above about 9.5%
# A number is an active result; i = inactive; ? = inconclusive; nt = no result given.
SMILES,VHR inh abs,PrPC surface inh,MazF activator,PrP 5UTR inh,PfHsp40 yeast,BJeLR lethal,PrPC confirm,LD9 tox
Cc1ccc(N=Nc2c(C)[nH]n(C(N)=S)c2=O)cc1C,i,i,i,i,i,i,nt,nt
COc1ccc(C)cc1NC(=O)CNC(=O)[C@@H]1Cc2ccccc2CN1,i,i,i,i,i,i,nt,nt
COc1ccc(C(C(=O)NC2CCCC2)N(C(=O)c2snc(-c3ccc(F)cc3)c2N)c2ccc(OC)cc2)cc1 (configuration not stated),i,46.3,i,i,i,i,59.5,i
CC1CC(C)CN(CCCNC(=O)CCC(=O)N2CCOc3ccccc32)C1 (configuration not stated),i,i,i,i,i,i,nt,nt
Cc1cc(NC2CCCCC2)nc2ccccc12,i,25.9,i,i,i,i,i,i
CC(C)(C)NC(=O)CN(Cc1cccs1)C(=O)C1COc2ccccc2O1 (configuration not stated),i,i,i,i,i,i,nt,nt
CC(C)N1CCc2c(sc(NC(=O)c3ccc([N+](=O)[O-])o3)c2C(N)=O)C1,i,48.6,nt,95.4,i,i,62.5,54.3
c1ccc2cc3[nH]c(CNc4nc(N5CCOCC5)nc5c4ncn5-c4ccsc4)nc3cc2c1,nt,25.4,nt,nt,nt,nt,37.6,13.3
CC1CC(C)CC(C)C(O)C(C#N)=CC=CCC(C2CCCC2C(=O)O)OC(=O)CC(O)C(C)C1 (configuration not stated),nt,86.6,i,i,400.8,nt,98.2,51.1
O=C(O)c1ccc(S(=O)(=O)N2CCc3ccccc3C2)cc1,i,i,i,i,i,i,nt,nt
COc1ccccc1NC(=O)CSc1ncnc2c1oc1ccccc12,i,26.5,i,i,i,i,i,i
CC1CC(C)C(=NNC(N)=O)C(C(O)CC2CCC(=O)NC2=O)C1 (configuration not stated),nt,84.0,i,i,33.4,nt,43.3,15.2
CCc1c(C)nc(N)nc1N1N=C1SCC(N)=O,i,26.0,i,i,i,i,25.5,i
O=C(NCCc1nnc2ccc(N3CCCC3)nn12)c1ccccc1,i,i,i,i,i,i,nt,nt
N#Cc1c(-c2ccccc2)nc(SCC(=O)NC2CCCCC2)[nH]c1=O,i,36.1,i,i,i,nt,39.4,i
COc1cc(N(C)C)ccc1C=c1c2ccccc2n2c1cc(-c1ccccc1)[n+]2C,nt,30.8,i,i,?,nt,47.7,68.3
CCOC(=O)N1CCN(S(=O)(=O)c2ccc(C(=O)NNc3nc4c(C)cc(C)cc4s3)cc2)CC1,i,25.4,i,nt,nt,i,24.9,i
CC(C)c1ccc(/C=N/NC(=O)c2cc(-c3cccc([N+](=O)[O-])c3)n[nH]2)cc1,i,i,i,i,i,i,nt,nt
Cc1c(C(=O)NCc2cccnc2)sc2nc(-c3ccccc3)cn12,i,28.1,i,i,i,i,i,i
Cc1nc2ccc(Cl)cc2[nH]1,nt,i,i,i,i,nt,nt,nt
O=C(CSC1=NCCS1)Nc1ccnc2ccccc12,i,56.4,i,i,i,i,51.4,i
O=[N+]([O-])c1c(Nc2ccc(O)cc2)cc(Cl)c2nonc12,i,79.5,i,i,i,52.1,94.5,99.2
Cc1ccc(NC(=O)C2C(C(=O)O)C3C=CC2C32CC2)cc1 (configuration not stated),i,i,i,i,i,i,nt,nt
O=C(Cc1ccccc1)NNc1ccc2ccccc2c1,i,29.5,i,i,i,i,i,i
CCc1c(C)nc(N)nc1N1N=C1SC,i,i,i,i,i,i,nt,nt
SMILES,VHR inh abs,PrPC surface inh,MazF activator,PrP 5UTR inh,PfHsp40 yeast,BJeLR lethal,PrPC confirm,LD9 tox
COc1cccc(CC(=O)OC(C)C(=O)Nc2ncc(Cl)cc2Cl)c1 (configuration not stated),nt,i,i,i,i,i,nt,nt
COc1cccc(OCc2nnc(SCc3cc(=O)[nH]c4ccccc34)o2)c1,i,i,i,i,i,i,nt,nt
Cc1nc2ccc(NC(=O)C3(C)CCCN(C(C)C)C3)cc2o1 (configuration not stated),nt,i,nt,nt,nt,nt,nt,nt
Cc1ccc(S(=O)(=O)N2CCN(C(=O)/C=C/c3ccccc3)CC2)cc1C,nt,i,i,i,i,nt,nt,nt
CCOC(=O)/C(=C\Nc1ccc(OCc2ccccc2)cc1)NC(=O)c1ccccc1,nt,i,nt,nt,nt,nt,nt,nt
O=c1[nH]c(Cc2ccccn2)nc2scc(-c3ccccc3Cl)c12,i,25.9,i,i,i,i,i,i
CCC1(C)NC(=O)N(CC(=O)Nc2cc(C)on2)C1=O (configuration not stated),nt,i,i,i,i,nt,nt,nt
Cc1cccc[n+]1C1C(c2ccc([N+](=O)[O-])cc2)C(C#N)=C(C(=C=[N-])C#N)NC1(O)C1CC1 (configuration not stated),i,39.3,i,i,i,i,i,i
CCOC(=O)c1c(C)c(P(=S)(N2CCOCC2)N2CCOCC2)n(C)c1C,i,i,i,i,i,i,nt,nt
COc1ccc([N+](=O)[O-])c(S(=O)(=O)c2ccccc2)n1,i,52.4,i,nt,nt,i,i,94.9
N#Cc1ccccc1N1CCN(S(=O)(=O)c2ccc3c(c2)CCC(=O)N3)CC1,nt,i,nt,nt,nt,nt,nt,nt
N/C(=N\OC(=O)c1cccc([N+](=O)[O-])c1)c1ccccn1,i,i,i,i,i,i,nt,nt
Clc1ccc(N/N=C/c2cccnc2)cc1,i,25.0,i,i,i,i,i,i
CC1(C)CC(=O)C(C(c2cccc([N+](=O)[O-])c2)C2C(=O)CC(C)(C)CC2=O)C(=O)C1,i,i,i,i,i,i,nt,nt
CC(=O)Nc1ccc(Sc2ccc([N+](=O)[O-])o2)cc1,nt,69.5,i,i,54.2,nt,28.7,22.2
Oc1ccc2ccc3[nH]cnc3c2c1,i,32.5,i,i,i,i,i,i
NC(=O)CSc1nc2sc3c(c2c2ncnn12)CCCC3,i,47.2,i,i,i,i,47.4,i
Cc1[nH]n(-c2ccccc2)c(=O)c1/C=N/NC(=O)C(C)C,i,28.8,i,i,i,i,42.6,i
O=c1oc2ccccc2c(O)c1[C@H]1c2ccc(O)cc2Oc2c1c(=O)oc1ccccc21,i,41.5,i,i,i,i,56.6,i
Cc1noc(/C=C/c2ccco2)c1S(=O)(=O)N1CCC(C(=O)N(C)Cc2ccccc2)CC1,i,i,i,i,i,i,nt,nt
COc1cc(C(=O)N[C@@H](C)C(=O)N2CCC3(CC2)NCCc2[nH]cnc23)cc(OC)c1OC,i,24.7,i,i,i,i,i,i
Cc1cc(N2CCN(C)CC2)nc2ccc(NC(=O)CCC(=O)NCCC3=CCCCC3)cc12,nt,38.4,i,i,i,nt,i,i
COc1ccc(CCNC(=O)C2CCN(S(=O)(=O)c3ccc(NC(C)=O)cc3)CC2)cc1OC,i,i,i,i,i,i,nt,nt
CCc1ccc(-c2nc3ccc(Br)cc3c(C(=O)O)c2C)s1,i,47.8,i,i,i,i,83.7,i
CCOC(=O)CC[C@H](NC(=O)Cn1cc(C)c(=O)[nH]c1=O)C(=O)OCC,nt,i,i,i,i,nt,nt,nt
